# Assay results from PubChem BioAssay (EPA / NIEHS).
# Several values for one entry are separate records, joined by “and”; a condition that tells them apart may be missing. Equal entries are not always repeated. Inconclusive results are not listed. A structure can be active in one record and inactive in another. Activity calls are given as the source filed them. Rule for the calls, unless noted: active = hit-call score of the fitted dose curve at least 0.9, where 1 is the maximum; inactive = score below 0.9.
# Tests used:
# [1] = TAMU_PeakParms_SingleDonor1434_QT: Texas A&M University (TAMU) 1.5-hr Human Induced Pluripotent Stem Cell (iPSC)-derived Cardiomyocytes Calcium (Ca+2) Flux Assay for Cardiotoxicity: QT (decay-rise ratio) (AID 2284235; active = hit-call score of the fitted dose curve at least 0.9, where 1 is the maximum)
# Summary of the method: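 Decay/rise ratio of calcium-flux fluorescence scored after 90 min exposure (37C) of donor 1434 iPSC cardiomyocytes to 0.2–100 uM (0.5% DMSO). Beat-cessation and severe-notch points removed; POD is EC05, a 5% rise over DMSO.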
# [2] = CCTE_Mundy_HCI_hNP1_Casp3_7: CCTE's Caspase-Glo 3/7 Assay in human neuroprogenitor cells for Apoptosis, Mundy Lab (AID 2284240)
# Summary of the method: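 Neuroepithelial-lineage stem cells from WA09 embryonic cells were treated with chemicals after 40–44 h of culture. Twenty-four hours later, caspase-3/7 activation was detected luminescently after a 30 min room-temperature reagent step, with DMSO as baseline.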
# [3] = CCTE_Mundy_HCI_Cortical_NOG_NeuronCount: CCTE's Neurite Outgrowth Assay in rat cortical cells for Neuron Count, Mundy Lab (AID 2284236; active = hit-call score of the fitted dose curve at least 0.9, where 1 is the maximum;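 note: neurons counted by imaging betaIII-tubulin and Hoechst stained cortical cells; cells exposed to compound for about 48 hours before fixation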)
# Summary of the method: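 Read-out: neuron number by high-content imaging of betaIII-tubulin (Alexa Fluor-488) and Hoechst-labelled rat primary cortical cells.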
# [4] = CCTE_Mundy_HCI_Cortical_Synap_Neur_Matur_NeuronCount: CCTE's Synaptogenesis and Neurite Maturation Assay in rat cortical cells for Neuron Count, Mundy Lab (AID 2284242; active = hit-call score of the fitted dose curve at least 0.9, where 1 is the maximum;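 for AC50: neuron number from Hoechst nuclei and MAP2 staining by high-content imaging; hits reduce neuron count versus DMSO baseline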)
# Summary of the method: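 Cortical cells from rat are plated, treated with AraC at DIV 5, and exposed to test chemicals with a media change at DIV 7. At DIV 12 they are fixed and immunostained (MAP2, synaptophysin), and imaged neuron counts are compared against DMSO controls.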
# [5] = read-out: Collagen I, COL1A1 (gene 1277); assay: BSK_MyoF_CollagenI: BioMAP Diversity Plus: MyoF Assay for Collagen I Biomarker Activity (AID 2284238); settings: primary human lung fibroblasts
# Summary of the method: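 ELISA readout of Collagen I after 24 h chemical treatment of primary human lung fibroblast cultures; gain of signal scored relative to DMSO vehicle baseline.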
# [6] = read-out: Collagen III, COL3A1 (gene 1281); assay: BSK_MyoF_CollagenIII: BioMAP Diversity Plus: MyoF Assay for Collagen III Biomarker Activity (AID 2284239); settings: primary human lung fibroblasts
# Summary of the method: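 Lung fibroblast culture; 24 h compound exposure; collagen III by ELISA; gain-of-signal fit vs DMSO baseline.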
# [7] = read-out: Interleukin 17F (IL17F), IL17F (gene 112744); assay: BSK_BT_xIL17F: BioMAP Diversity Plus: BT Assay for Interleukin 17F (IL17F) Biomarker Activity (AID 2284243); settings: primary human B cells with PBMC
# Summary of the method: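 Secreted IL-17F, read on LumineX xMAP beads, was taken as the endpoint. Cultures combined human B cells and peripheral blood mononuclear cells, sampled 24 hours after dosing, with DMSO serving as negative control.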
# [8] = read-out: Actin alpha 1 (ACTA1), ACTA1 (gene 58); assay: BSK_MyoF_ACTA1: BioMAP Diversity Plus: MyoF Assay for Actin alpha 1 (ACTA1) Biomarker Activity (AID 2284244); settings: primary human lung fibroblasts
# Summary of the method: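 Cells were exposed to chemical for 24 h before a-SMA levels were quantified by ELISA in human lung fibroblasts. Increases were fitted against DMSO as negative control; parallel SRB staining (0.1% after 10% TCA fixation, 560 nm) assessed cytotoxicity.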
# [9] = read-out: Interleukin 2 (IL2), IL2 (gene 3558); assay: BSK_BT_xIL2: BioMAP Diversity Plus: BT Assay for Interleukin 2 (IL2) Biomarker Activity (AID 2284245); settings: primary human B cells with PBMC
# Summary of the method: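 The BT system combines human B cells with peripheral blood mononuclear cells. Twenty-four hours after chemical dosing, secreted IL-2 was measured with xMAP bead technology, and responses were analyzed as increases over DMSO controls.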
# [10] = read-out: Basic fibroblast growth factor (bFGF), FGF2 (gene 2247); assay: BSK_MyoF_bFGF: BioMAP Diversity Plus: MyoF Assay for Basic fibroblast growth factor (bFGF) Biomarker Activity (AID 2284246); settings: primary human lung fibroblasts
# Summary of the method: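 Chemicals are added to human lung fibroblast cultures and incubated 24 h. bFGF is then measured by ELISA, while parallel cultures receive SRB staining for total protein as a cytotoxicity check. Data are fitted upward against DMSO.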
# [11] = read-out: Collagen IV, COL4A1 (gene 1282); assay: BSK_MyoF_CollagenIV: BioMAP Diversity Plus: MyoF Assay for Collagen IV Biomarker Activity (AID 2284247); settings: primary human lung fibroblasts
# Summary of the method: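 Human lung fibroblast system, 24 h chemical exposure. Endpoint: Collagen IV by ELISA, upward fit vs DMSO.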
# [12] = read-out: Monokine induced gamma interferon (MIG), CXCL9 (gene 4283); assay: BSK_KF3CT_MIG: BioMAP Diversity Plus: KF3CT Assay for Monokine induced gamma interferon (MIG) Biomarker Activity (AID 2284248); settings: primary human keratinocytes with fibroblasts
# Summary of the method: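 ELISA read-out of MIG after 24 h chemical exposure of human skin primary co-culture (keratinocytes, foreskin fibroblasts). Gain of signal relative to DMSO negative control was analysed.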
# [13] = read-out: Vascular cell adhesion molecule 1 (VCAM1), VCAM1 (gene 7412); assay: BSK_BF4T_VCAM1: BioMAP Diversity Plus: BF4T Assay for Vascular cell adhesion molecule 1 (VCAM1) Biomarker Activity (AID 2284249); settings: primary human bronchial epithelial cells with fibroblasts
# Summary of the method: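 Cell-surface VCAM-1 quantified by ELISA after 24 h chemical exposure of human bronchial epithelial/dermal fibroblast co-cultures, with SRB staining in parallel wells for cytotoxicity; DMSO baseline, positive-direction fitting.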
# [14] = read-out: Collagen I, COL1A1 (gene 1277); assay: BSK_hDFCGF_CollagenI: BioMAP Diversity Plus: hDFCGF Assay for Collagen I Biomarker Activity (AID 2284250); settings: primary human foreskin fibroblasts
# Summary of the method: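 Collagen I ELISA, primary human foreskin fibroblasts, 24 h chemical exposure, DMSO = negative control/baseline, positive fitting direction.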
# [15] = read-out: Interferon-inducible T-cell alpha chemoattractant (ITAC), CXCL11 (gene 6373); assay: BSK_hDFCGF_ITAC: BioMAP Diversity Plus: hDFCGF Assay for Interferon-inducible T-cell alpha chemoattractant (ITAC) Biomarker Activity (AID 2284251); settings: primary human foreskin fibroblasts
# Summary of the method: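 Chemical dosing of primary human foreskin fibroblast cultures preceded ELISA measurement of I-TAC at 24 h. Response was analysed in the positive direction using DMSO as baseline, while parallel SRB staining measured cytotoxicity.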
# [16] = read-out: Plasminogen activator inhibitor-1 (PAI1), SERPINE1 (gene 5054); assay: BSK_KF3CT_PAI1: BioMAP Diversity Plus: KF3CT Assay for Plasminogen activator inhibitor-1 (PAI1) Biomarker Activity (AID 2284252); settings: primary human keratinocytes with fibroblasts
# Summary of the method: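 Cells (human keratinocytes co-cultured with foreskin fibroblasts) are exposed to test chemical for 24 h. PAI-1 is then measured by ELISA and analysed for signal gain against DMSO.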
# [17] = read-out: Monocyte Chemoattractant Protein-1 (MCP1), CCL2 (gene 6347); assay: BSK_IMphg_MCP1: BioMAP Diversity Plus: IMphg Assay for Monocyte Chemoattractant Protein-1 (MCP1) Biomarker Activity (AID 2284253); settings: primary human endothelial cells with macrophages
# Summary of the method: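 ELISA readout of MCP-1 at 24 hours in IMphg co-cultures of venular endothelial cells and macrophages, normalised to DMSO; parallel cultures stained with sulforhodamine B for overt cytotoxicity.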
# [18] = read-out: Interleukin-8 (IL8), CXCL8 (gene 3576); assay: BSK_KF3CT_IL8: BioMAP Diversity Plus: KF3CT Assay for Interleukin-8 (IL8) Biomarker Activity (AID 2284254); settings: primary human keratinocytes with fibroblasts
# Summary of the method: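 IL-8 read-out: ELISA, 24 h post-dose, human skin primary co-culture (keratinocytes + foreskin fibroblasts). DMSO = baseline; positive-direction fit.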
# [19] = read-out: Macrophage Inflammatory Protein-1 Alpha (MIP1a), CCL3 (gene 6348); assay: BSK_IMphg_MIP1a: BioMAP Diversity Plus: IMphg Assay for Macrophage Inflammatory Protein-1 Alpha (MIP1a) Biomarker Activity (AID 2284255); settings: primary human endothelial cells with macrophages
# Summary of the method: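 MIP-1a protein levels were quantified by ELISA after 24 h treatment of human endothelial cell–macrophage co-cultures, compared with DMSO. Parallel cultures were fixed with TCA and stained with 0.1% SRB to gauge overt cytotoxicity.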
# [20] = read-out: Plasminogen activator inhibitor-1 (PAI1), SERPINE1 (gene 5054); assay: BSK_MyoF_PAI1: BioMAP Diversity Plus: MyoF Assay for Plasminogen activator inhibitor-1 (PAI1) Biomarker Activity (AID 2284256); settings: primary human lung fibroblasts;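 for outcome: PAI-1 protein level measured by ELISA in fibroblast cultures; PAI-1 read 24 h after compound addition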
# Summary of the method: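 MyoF lung fibroblasts, human primary; compound 24 h; PAI-1 ELISA; positive-direction fit vs DMSO baseline; parallel SRB total-protein staining for cytotoxicity.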
smiles,measurement,setting,value
CN1CSC(=S)N(C)C1,outcome,[1],inactive
O=[N+]([O-])/N=C1\NCCN1Cc1ccc(Cl)nc1,outcome,[2],inactive
CC1(C)C(C=C(Cl)Cl)C1C(=O)OC(C#N)c1ccc(F)c(Oc2ccccc2)c1 (stereo not given),AC50,[3],49.9 µM (active)
same,outcome,[3],inactive
same,AC50,[2],31.3 µM (active)
same,outcome,[2],inactive
same,AC50,[4],49.9 µM (active)
O=C(O)COc1ccc(Cl)cc1Cl,outcome,[3],inactive
same,outcome,[2],inactive
CNC(=O)CSP(=S)(OC)OC,outcome,[2],inactive
same,AC50,[4],50 µM (active)
same,outcome,[4],inactive
O=S1OCC2C(CO1)C1(Cl)C(Cl)=C(Cl)C2(Cl)C1(Cl)Cl (stereo not given),outcome,[1],inactive
same,AC50,[3],25.2 µM (active)
same,AC50,[2],19.4 µM (active)
same,AC50,[4],22.5 µM (active)
CCC(C)(C)C(=O)OC1=C(c2ccc(Cl)cc2Cl)C(=O)OC12CCCCC2,outcome,[2],inactive
same,outcome,[4],inactive
CC1(c2ccc(Oc3ccccc3)cc2)OC(=O)N(Nc2ccccc2)C1=O (stereo not given),AC50,[3],23.8 µM (active)
same,outcome,[2],inactive
same,AC50,[4],10.9 µM (active)
CC(C)N(C(=O)COc1nnc(C(F)(F)F)s1)c1ccc(F)cc1,outcome,[3],inactive
same,outcome,[2],inactive
O=S(=O)(O)C(F)(F)C(F)(F)C(F)(F)C(F)(F)C(F)(F)C(F)(F)C(F)(F)C(F)(F)F,outcome,[3],inactive
same,outcome,[5],inactive
same,outcome,[6],inactive
same,outcome,[2],inactive
same,outcome,[4],inactive
same,outcome,[7],inactive
same,outcome,[8],inactive
same,outcome,[9],inactive
same,outcome,[10],inactive
same,outcome,[11],inactive
same,outcome,[12],inactive
same,outcome,[13],inactive
same,outcome,[14],inactive
same,AC50,[15],30 µM (active) and 38.1 µM (active)
same,outcome,[15],inactive
same,AC50,[16],24.4 µM (active) [middle of 4 runs]
same,outcome,[17],inactive
same,outcome,[18],inactive
same,outcome,[19],inactive
same,outcome,[20],inactive
O=C(O)C(F)(F)C(F)(F)C(F)(F)C(F)(F)C(F)(F)C(F)(F)C(F)(F)F,outcome,[3],inactive
same,outcome,[5],inactive
same,outcome,[6],inactive
same,outcome,[2],inactive
same,outcome,[4],inactive
same,outcome,[7],inactive
same,outcome,[8],inactive
same,outcome,[9],inactive
same,outcome,[10],inactive
same,AC50,[11],31.6 µM (active) [middle of 4 runs]
same,outcome,[12],inactive
same,outcome,[13],inactive
same,outcome,[14],inactive
same,outcome,[15],inactive
same,outcome,[16],inactive
same,outcome,[17],inactive
same,outcome,[18],inactive
same,outcome,[19],inactive
same,outcome,[20],inactive
CC[C@H](C)[C@H]1O[C@]2(C=C[C@@H]1C)C[C@@H]1C[C@@H](C/C=C(\C)[C@@H](O[C@H]3C[C@H](OC)[C@@H](O[C@H]4C[C@H](OC)[C@@H](O)[C@H](C)O4)[C@H](C)O3)[C@@H](C)/C=C/C=C3\CO[C@@H]4[C@H](O)C(C)=C[C@@H](C(=O)O1)[C@]34O)O2 (tested in a mixture with another compound),AC50,[3],13.3 µM (active)
same,AC50,[2],3.64 µM (active)
same,AC50,[4],1.55 µM (active)
ClC1C(Cl)C(Cl)C(Cl)C(Cl)C1Cl (stereo not given),AC50,[5],25.5 µM (active)
same,outcome,[5],inactive
same,AC50,[6],30.3 µM (active)
same,outcome,[6],inactive
same,AC50,[7],20 µM (active)
same,outcome,[7],inactive
same,AC50,[8],28.5 µM (active)
same,outcome,[8],inactive
same,AC50,[9],31.9 µM (active)
same,outcome,[9],inactive
same,outcome,[10],inactive
same,outcome,[11],inactive
same,AC50,[20],0.295 µM (active)
same,outcome,[20],inactive
COP(=O)(OC)OC=C(Cl)Cl,outcome,[3],inactive
same,outcome,[2],inactive
same,AC50,[4],81.4 µM (active)
COP(=S)(OC)Oc1ccc([N+](=O)[O-])cc1,AC50,[3],2.98 µM (active)
same,outcome,[2],inactive
same,AC50,[4],22.1 µM (active)
